{
  "source": "ChEMBL document CHEMBL1201862",
  "about": "“PubChem BioAssay data set” (2004)",
  "note": "Screen size: about 400,000 compounds; about 3,700 (0.93%) were called active. Not shown: some 3% with an inconclusive outcome. The calls are words filed in the database; no cut-off is given here. Many of the other results were omitted from the sample, so actives are more common in it than they were.",
  "data": [
    {"target": "T1, Vitamin D3 receptor (Homo sapiens) (UniProt P11473)", "T1 sequence (whole entry)": "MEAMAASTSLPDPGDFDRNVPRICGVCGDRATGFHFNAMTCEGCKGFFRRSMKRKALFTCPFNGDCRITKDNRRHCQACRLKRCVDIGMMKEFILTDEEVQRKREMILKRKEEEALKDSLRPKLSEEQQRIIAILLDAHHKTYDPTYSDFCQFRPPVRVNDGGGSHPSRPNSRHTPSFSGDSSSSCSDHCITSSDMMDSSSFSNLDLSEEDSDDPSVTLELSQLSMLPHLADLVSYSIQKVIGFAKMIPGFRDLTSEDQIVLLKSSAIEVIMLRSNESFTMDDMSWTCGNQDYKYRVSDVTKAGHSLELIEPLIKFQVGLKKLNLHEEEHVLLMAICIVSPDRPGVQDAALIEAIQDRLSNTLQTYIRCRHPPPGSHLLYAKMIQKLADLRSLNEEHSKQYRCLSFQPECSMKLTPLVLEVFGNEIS", "assay": "Inhibitors of the vitamin D receptor (VDR): qHTS. [Related pubchem assays (depositor defined):AID504855]", "assay_type": "functional", "values": [
      {"smiles": "O=C(/C=C/c1ccc(Cl)cc1)c1cccs1", "Potency": "3.16 µM (active)"},
      {"smiles": "COc1ccccc1/C=C/C(=O)c1cccs1", "Potency": "25.1 µM (active)"},
      {"smiles": "CCCc1nnc(NC(=O)C2C(=O)c3cccc4c3N(CC4)C2=O)s1", "note": "(stereo not drawn)", "Potency": "79.4 µM (active)"}
    ]}
  ]
}
